Most compounds without a hit are left out; they make up all but 2% or so of the library.
Hsp70 activator = transcriptional activators of Hsp70; HeLa Hsp70 promoter luciferase reporter, luminescence; scaled: vehicle 0, proteasome-inhibitor control 100%; activation, % at 10 µM; 200,000 compounds, 0.04% hits;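 active = activation above the mean across all tested compounds plus 3 SD, cutoff set per campaign, cut at about 5.5% in these data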;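 note: 100% = MG132 at 30 µM as the positive control and 0% = DMSO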
PKD1 kinase inh = PKD1 (human) kinase inhibition; Q15139; PKD1 kinase fluorescence polarization assay; inhibition, % (test concentration not listed); 200,000 compounds, 0.056% hits; in the data active = inhibition above about 50%
Arbovirus anti = blocks arbovirus infection; 200,000 compounds, 0.37% hits; inhibition, % at 10 µM; arbovirus infection cell-based antiviral screen; in the data active = inhibition above about 30%
HMGR II inh = blocks class II HMG-CoA reductase of Enterococcus faecalis; purified E. faecalis HMGR, NADPH absorbance 340 nm kinetic; inhibition, % at 10 µM; 190,000 compounds, 0.41% hits; AID 1066;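 active = inhibition above a set limit, the median over all tested compounds plus 3 SD, cut at about 9.5% in these data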;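 note: enzyme runs in reverse so mevalonate oxidation gives rising NADPH absorbance; 0% = complete reaction with DMSO and 100% = background rate lacking mevalonate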
Wee1 degr inh = inhibitors of human Wee1 degradation | P30291 | HeLa Luc-Wee1K328M stability, luciferase luminescence; 100% = proteasome inhibitor MG132 effect | reporter increase, % at 5 µM | 220,000 compounds, 1.2% hits;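 active = activation above the mean of all tested compounds plus 3 SD, set per screening run, cut at about 8.8% in these data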;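 note: cells exposed to compound for 20 h before luminescence read; 0% = DMSO alone and 100% = MG132 at 30 µM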
Target sequence (P30291 whole entry K328M): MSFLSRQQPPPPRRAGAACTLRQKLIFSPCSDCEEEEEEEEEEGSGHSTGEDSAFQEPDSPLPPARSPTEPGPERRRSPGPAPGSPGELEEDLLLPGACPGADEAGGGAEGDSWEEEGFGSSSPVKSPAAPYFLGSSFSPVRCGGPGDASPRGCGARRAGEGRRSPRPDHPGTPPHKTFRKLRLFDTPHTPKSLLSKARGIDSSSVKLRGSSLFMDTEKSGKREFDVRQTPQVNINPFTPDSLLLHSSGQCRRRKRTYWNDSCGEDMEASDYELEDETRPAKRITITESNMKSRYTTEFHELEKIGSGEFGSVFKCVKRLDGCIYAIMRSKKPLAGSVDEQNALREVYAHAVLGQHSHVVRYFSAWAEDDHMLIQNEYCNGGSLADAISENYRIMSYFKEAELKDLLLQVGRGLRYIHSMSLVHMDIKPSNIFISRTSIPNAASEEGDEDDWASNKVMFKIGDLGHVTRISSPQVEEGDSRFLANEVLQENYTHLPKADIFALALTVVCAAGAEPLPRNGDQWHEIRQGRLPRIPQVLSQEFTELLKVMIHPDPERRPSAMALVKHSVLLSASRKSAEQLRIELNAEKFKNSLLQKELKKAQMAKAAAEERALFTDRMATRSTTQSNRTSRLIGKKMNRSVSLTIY
Starred values were filed as active, the others as inactive; x = no result given; ! = not confirmed by another sample.

SMILES	Hsp70 activator	PKD1 kinase inh	Arbovirus anti	HMGR II inh	Wee1 degr inh
COc1cc(/C=N/Nc2nc(C)nc3c2cnn3-c2ccccc2)ccc1O	0	-2	1	-5	0
CN(C)CCOC(c1ccccc1)c1ccccc1	0	-3	4	18*!	-4
Cc1cc(C)c(C(=O)Cn2nc(C)c([N+](=O)[O-])c2C)cc1C	0	7	14	-2	10*
O=C(CN1CCC(c2nc3ccccc3[nH]2)CC1)Nc1ccc2c(c1)OCO2	0	2	-8	-3	-4
CC(C)CN(CC(C)C)C(=O)COc1ccccc1C(N)=O	0	-7	2	-3	9.9*
Cc1cc(N)n(-c2ccc(C(=O)O)cc2)n1	0	-1	-2	0	2
O=C(Nc1ccc2nc3ccccc3nc2c1)c1ccc(Br)cc1	0	-4	-23	2	-3
CC(CCc1ccccc1)NC(=O)c1cc2sccc2n1C (configuration not stated)	0	-22	42*	4	-4
O=c1c(-c2nc3ccccc3s2)cccn1Cc1ccccc1	0	-10	-9	-1	9.0*
Cn1cnnc1SCC(=O)Nc1cc(S(=O)(=O)N2CCCCCC2)ccc1Cl	0	-8	-9	-2	7
CC1CC1C(=O)OCC(=O)NC(=O)NC12CC3CC(CC(C3)C1)C2 (configuration not stated)	0	-2	15	-1	2
O=C(Cc1ccccc1[N+](=O)[O-])NCc1ccc(Cl)cc1Cl	0	0	5	-1	9.4*
O=C(CSc1nc(-c2ccccc2)nc2c1Cc1ccccc1O2)Nc1ccc(C(=O)O)cc1	0	0	68*	15*	4
Nc1cc(=O)[nH]c(SCC(=O)Nc2ccc3c(c2)CCC3)n1	0	3	9	2	9.6*
COc1ccc(NC(=O)CSc2nccn2C)cc1S(N)(=O)=O	0	-4	13	10*	-2
Cc1ccc(C)c(S(=O)(=O)N2CCN(C(C)C(=O)Nc3ccccc3-c3ccccc3)CC2)c1 (configuration not stated)	0	-9	32*	-1	2
COC(Cn1c2c(c3cc(C)ccc31)CCCC2NCc1ccccc1)OC (configuration not stated)	x	x	x	x	2
Cc1cc(C)n(-c2ccc(Cl)c(C(=O)Nc3cc(C(F)(F)F)ccc3Cl)n2)n1	0	-9	-14	-2	-3
CCOC(=O)c1c(NC(=O)Cn2ccsc2=N)sc(C)c1C	0	-8	-3	-7	2
COc1ccnc(N=CNOCc2ccc(Cl)cc2)c1C#N	x	x	x	x	-3
O=C(CSc1nc(-c2ccc(F)cc2)nc2c1Cc1ccccc1O2)Nc1ccc(C(=O)O)cc1	-1	9	32*	1	-1
Cc1[nH][nH]c(=O)c1C(c1ccc(-c2cccc(Cl)c2)o1)c1c(C)[nH][nH]c1=O	x	x	x	x	2
O=C(Nc1nc(-c2ccccc2)cs1)c1ccco1	x	x	x	x	3
COC(=O)C(C)N1C(=O)S/C(=C/c2cc(C)n(C(C)C)c2C)C1=O (configuration not stated)	0	3	7	-6	9.4*
CCOC(=O)C(CC)n1cnc2c(nnn2-c2ccc(OC)cc2)c1=O (configuration not stated)	0	-4	4	27*	-2
SMILES	Hsp70 activator	PKD1 kinase inh	Arbovirus anti	HMGR II inh	Wee1 degr inh
CC1C=CCC2C(=O)N(c3cccc(C(=O)N4CCN(c5ccc(F)cc5)CC4)c3)C(=O)C12 (configuration not stated)	0	0	5	3	0
CN(CCC#N)C(=O)CC1(Cc2ccccc2)CCOC(C)(C)C1 (configuration not stated)	x	x	x	x	2
O=C(Nc1ccccc1Oc1ccccc1)C1CC1	0	1	-5	-2	10*
O=C(Nc1nnc(-c2ccc(Cl)cc2)o1)Nc1ccccc1F	x	x	x	x	13*
O=C(CCN1C(=O)/C(=C/c2cccs2)SC1=S)Nc1ccccn1	0	4	1	-4	-2
CC(=O)Nc1ccc2c(c1)OCO2	0	0	9	0	2
Cc1cc(C)n(-c2nc3ccccc3s2)n1	0	0	2	2	-5
O=C1COc2cccnc2N1	0	-2	3	2	9.4*!
Cc1nn(CC(=O)NCc2ccc(Cl)cc2)c(C)c1[N+](=O)[O-]	0	-8	-9	5	-2
COc1cc(NC(=O)c2cc3sccc3n2C)cc(OC)c1	0	-6	5	-2	9.0*
CCOC(=O)C1CCN(CC(=O)c2c(C)[nH]c3ccccc23)CC1	0	3	-5	2	1
O=c1c2ccsc2ncn1Cc1ccccc1F	0	-4	-4	0	15*
CC(=O)Nc1ccc(OCC(O)Cn2c(C)nc3ccccc32)cc1 (configuration not stated)	0	2	1	2	0
Cc1[nH]n(S(=O)(=O)Cc2ccccc2)c(=O)c1N=Nc1ccccc1Cl	0	-3	7	10*	2
CCCCCCP(=O)(O)c1ccccc1	0	-7	5	-1	0
COc1ccc(NC2=C(NCCO)C(=O)c3ccccc3C2=O)cc1	0	-11	-37	-3	3
Cc1[nH]nc2c1C(CCc1ccccc1)C(C#N)=C(N)O2 (configuration not stated)	x	x	-4	27*	x
CCOc1ccc(CN(C(=O)c2oc3ccccc3c2C)C2CCS(=O)(=O)C2)cc1 (configuration not stated)	0	0	-10	-5	4
O=C(Nc1ccccn1)c1nc(-c2ccccc2)n(-c2ccccc2)n1	0	-7	8	-4	0
CCOc1ccc(/C(O)=C2/C(=O)C(=O)N(CCCn3ccnc3)C2c2cccs2)cc1Cl (configuration not stated)	0	12	8	-4	10*
CCOC(=O)C/C(N)=N/N(C)c1ncc(C(F)(F)F)cc1Cl	0	-6	2	-4	0
CCc1ccc(NC(=O)c2ccccc2NC(=O)C2CCCO2)cc1 (configuration not stated)	0	-2	-4	-10	0
CC(=O)Nc1ccc(C(=O)N(C)C(C(=O)Nc2ccccc2)c2ccccn2)cc1 (configuration not stated)	0	-4	6	-1	2
CN(C)CCOC(c1ccccc1)c1ccccc1 (tested in a mixture with another compound)	0	-5	3	-6	-4
COc1cc2cc(CN(C(=O)NC3CCCCC3)C3CCCC3)c(=O)[nH]c2cc1OC	0	-11	-8	3	8.8*
CC(NS(=O)(=O)c1ccccc1)C1COc2ccccc2O1 (configuration not stated)	0	-2	14	-2	13*
N#Cc1c(C(F)(F)F)cc(-c2cccc(Cl)c2)[nH]c1=O	0	-16	42*	-7	-3

Compound activity from PubChem.
